Source: PubChem BioAssay
Only some compounds are listed: those with a hit (about 19% of all), similar ones and a draw of the others.
TDP1 cell CPT: DT40-hTDP1 cell growth loss with CPT. chicken DT40 Tdp1-/-;hTDP1 cells + 20 nM CPT, ATP luminescence, 48 h. Potency, µM (doses to about 46.2 µM), most hits filed as inhibitors. 420,000 compounds, 12% hits. AID 686979; further: nearly all actives have a fitted effect of over 55% in size
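Chicken DT40 Tdp1-/- cells complemented with human TDP1, 400 cells/well, exposed to compounds plus 20 nM camptothecin for at least 48 h at 37 C; viability read as ATP content by CellTiter-Glo luminescence.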
TGFb SMAD3 inh: TGF-b pathway inhibition; HepG2 CAGA-GFP TGF-b/SMAD3 reporter, GFP fluorescence, 18 h; TGF-beta stimulated, 500 pg/mL final; Potency, µM (top dose mostly 46.1 µM), actives largely listed as inhibitors; 410,000 compounds, 1.2% hits; AID 588855; further: nearly all actives have a fitted effect of over 65% in size
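Inhibition of TGF-beta-driven CAGA-GFP reporter expression in HEPG2 cells is measured by cellular GFP fluorescence after 18 h stimulation with 500 pg/mL recombinant TGF-beta in 1% FBS medium at 37 degrees C.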
DT40 TDP1 no CPT: qHTS for Inhibitors of human tyrosyl-DNA phosphodiesterase 1 (TDP1): qHTS in cells in absence of CPT | 420,000 compounds, 15% hits | DT40 Tdp1-/- hTDP1 cells, no CPT, ATP luminescence, 48 h | Potency, µM (series often up to 46.2 µM), hits mostly inhibitors | AID 686978, 2013; further: nearly all actives have a fitted effect of over 55% in size
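Cells were dispensed at 400 per well, compounds added by pin tool, plates incubated ≥48 hr at 37 °C, then CellTiter-Glo added for 30 min at room temperature before luminescence reading. Line: DT40 Tdp1-/- complemented with hTDP1; camptothecin omitted.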
ASM inhibitor: human S-ASM enzyme inhibition; Potency, µM (titrated, usually from 57.5 µM), usual class: inhibitors; 340,000 compounds, 0.006% hits; placental ASM, HMU-PC fluorogenic substrate, 60 min; P17405
Target sequence (P17405 47-631 limits assumed): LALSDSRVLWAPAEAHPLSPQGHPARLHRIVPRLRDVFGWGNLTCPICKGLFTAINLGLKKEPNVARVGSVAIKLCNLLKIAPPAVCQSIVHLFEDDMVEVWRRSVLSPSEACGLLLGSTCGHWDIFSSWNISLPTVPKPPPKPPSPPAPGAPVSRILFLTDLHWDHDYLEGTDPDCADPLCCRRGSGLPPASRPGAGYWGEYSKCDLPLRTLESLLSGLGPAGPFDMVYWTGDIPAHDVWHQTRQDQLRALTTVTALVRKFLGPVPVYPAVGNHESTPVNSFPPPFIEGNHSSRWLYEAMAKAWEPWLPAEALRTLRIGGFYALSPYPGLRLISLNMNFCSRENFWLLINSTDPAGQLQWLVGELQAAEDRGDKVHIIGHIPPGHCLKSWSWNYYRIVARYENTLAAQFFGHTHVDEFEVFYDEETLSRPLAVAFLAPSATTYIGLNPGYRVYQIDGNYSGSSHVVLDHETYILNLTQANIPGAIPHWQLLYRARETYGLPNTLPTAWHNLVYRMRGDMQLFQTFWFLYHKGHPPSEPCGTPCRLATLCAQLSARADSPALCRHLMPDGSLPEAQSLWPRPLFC
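HMU-PC0 cleavage (9 uM final) by human placental ASM, 60 min at 37 °C following 10 min compound exposure at RT; stopped at pH 10, fluorescence Ex 386/Em 447 nm.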
HepG2 tox: counter-screen for TGF-b inhibitors: cytotoxicity in HepG2 cells | HepG2 CAGA-GFP viability, ATP luminescence, 18 h | Potency, µM (series often up to 46.1 µM), usual class: cytotoxic | 410,000 compounds, 0.76% hits
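HepG2 CAGA-GFP cells (1000/well, DMEM with 1% FBS) received compound, then TGF-beta at 500 pg/mL final, and were incubated 18 hours at 37 degrees C. Viability was read by CellTiter-Glo luminescence. Media-only wells were set as complete cell-killing and DMSO as no toxicity.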
IL-1B inflam inh: inhibitors of inflammasome signaling (IL-1 beta secretion); AID 743279; THP-1 LPS/ATP IL-1B secretion, AlphaLISA, 16 h; stronger effect = lower value; 360,000 compounds, 4.7% hits; activity change, % at 57.5 µM; in the data active means activity change below about -50%; inconclusive means mostly about -30% to -49%
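Secreted IL-1B measured by AlphaLISA bead assay after 16 h compound exposure of THP-1 cells; compounds (final up to 57.5 uM) added 1 h before LPS (250 ng/mL) and ATP (1.25 mM) stimulation; lower signal means less secretion.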
Numbers stand for hits; n = inactive; u = inconclusive; x = no result shown; [ ] = remark or other dose. Unless noted, the call rests on the fitted dose curve; in most records, active means well fitted curve in the direction sought with a large enough effect; inconclusive means small, poorly fitted or top-dose-only effect, or another doubt; inactive means no such curve, though single readings can be large; an effect the other way counts as inactive or inconclusive.

SMILES	TDP1 cell CPT	TGFb SMAD3 inh	DT40 TDP1 no CPT	ASM inhibitor	HepG2 tox	IL-1B inflam inh
CSCC(=O)N1CCCC(CNC(=O)c2ccc(-c3ccccc3)cc2)C1 (stereo unspecified)	23µM	u	23µM	n	n	n
O=C(O)c1ccccc1C(=O)NCC(O)COCC1CC=CCC1 (stereo unspecified)	n	n	n	n	n	n
COc1ccccc1CNC(=O)c1cnn(-c2ccc(F)cc2F)c1C1CCN(C(=O)OC(C)(C)C)CC1	16.4µM	n	u	x	n	x
Cc1ccc(NC(=O)COC(=O)CNC(=O)c2cccs2)cc1S(=O)(=O)N1CCOCC1	n	n	n	n	n	n
CCCn1c(N2CCN(CC(=O)c3c(C)n(C)c4ccccc34)CC2)nc2c1c(=O)[nH]c(=O)n2C	u	n	18.4µM	n	n	-68.9
Cc1n[nH]c(C)c1S(=O)(=O)N(CC(=O)NCc1ccccc1Cl)c1ccc(C(C)C)cc1	u	u	16µM	x	n	x
N=c1c(S(=O)(=O)c2ccccc2)cc2c(=O)n3ccccc3nc2n1CCCN1CCOCC1	n	n	n	n	n	n
Nc1ccccc1SC1CC(=O)N(c2ccc3c(c2)OCCO3)C1=O (stereo unspecified)	n	n	u	n	n	n
Cc1ccc2[nH]c(C(=O)N/N=C/c3ccccc3O)c(C)c2c1	4.6µM	u	4.6µM	n	n	n
Cc1cc(C)n2nc(SCC(=O)N3CCN(c4ccccc4)CC3)nc2n1	n	n	n	n	n	n
COc1ccc(-n2c(=S)[nH]c3cc(C(=O)Nc4ccccc4OC)ccc3c2=O)c(OC)c1	n	u	u	n	n	n
CC(=O)N1N=C(c2ccc3ccccc3c2)OC12CCCC2	20.6µM	n	u	n	n	n
CC(C)C1N=C(c2ccc3c(c2)OCO3)CC(c2ccccc2O)N1 (stereo unspecified)	5.2µM	u	4.6µM	n	n	n
COc1ccc(NS(=O)(=O)c2cc(Br)cc3c2N(C(C)=O)CC3)cc1	8.2µM	n	12µM	n	n	n
Cc1ccc2[nH]c(C(=O)N/N=C/c3ccccc3C(=O)O)c(-c3ccccc3)c2c1	n	u	n	n	n	n
CC(C)C[C@@H](CSc1ccc(Br)cc1)N1CCN(CC(C)C)CCC1=O	23µM	n	16µM	n	n	u
CCN(Cc1ccccc1)C(=O)COC(=O)c1c(C)nsc1NC	14.6µM	n	20.6µM	n	n	n
CCOC(=O)C(CCCOc1ccc(C(C)CC)cc1)C(=O)OCC (stereo unspecified)	n	n	n	n	n	n
Cc1c(C(=O)N2CCOc3ccccc3C2)sc2ncnc(NCCCN3CCOCC3)c12	n	x	n	x	x	x
Cc1ccc(S(=O)(=O)N2[C@@H](c3ccc4c(c3)OCO4)C(C(=O)O)=C[C@H]2CC2CCCC2)cc1	n	n	n	n	n	n
COc1ccc(-c2nc3c4ccccc4ccn3c2CN2CCOCC2)cc1OC	15µM	u	u	n	n	u
O=C(CSc1ncccn1)N/N=C/c1cccc([N+](=O)[O-])c1	n	n	n	n	n	n
Cc1cc(C)c(NC(=S)NC(=O)c2ccc(-c3ccccc3)cc2)c(C)c1	u	n	20.6µM	n	n	n
O=C(C[n+]1ccccc1)N/N=C/c1cc(Br)ccc1O	n	n	n	n	n	n
CCC1=Nc2cc(C(=O)NCc3ccco3)ccc2Sc2ccccc21	3.3µM	n	4.6µM	n	n	n
CCOC(=O)c1c(NC(=O)CC2SC(N)=NC2=O)sc2c1CCC(C)C2 (stereo unspecified)	n	n	n	n	n	-52
CCOC(=O)[C@]12CCC=C1N(Cc1ccc3c(c1)OCO3)C(=O)[C@H](CC(=O)NCCCCc1ccccc1)C2	u	x	20.6µM	x	x	-69.0
COc1ccc(NC(=O)NC(C)c2c(-n3cccc3)sc3c2CCN(C)C3)c(OC)c1 (stereo unspecified)	u	u	23µM	x	n	x
COC(=O)[C@@]12C[C@@H](CC(=O)NCCCCc3ccccc3)C(=O)N(Cc3ccc4c(c3)OCO4)C1=CCC(C)(C)C2	u	x	13µM	x	x	-76.0
O=C(NCc1cccs1)c1ccccc1[N+](=O)[O-]	n	n	n	n	n	n
